Laboratory results taken from PubChem BioAssay AID624483 (NMMLSC, 2012).
About 11,000 (3.1%) of roughly 360,000 compounds were called active. Roughly 2% stayed inconclusive and do not appear here. Rule as the data show it: active = fluorescence intensity above about 16000; inconclusive = no clear call, values can overlap the other calls; inactive = below that. This excerpt belongs to a sample that is enriched for actives.

Assay: compound fluorescence in toxin protease inhibitor counterscreen, primary screen, artefact control for toxin protease inhibitor project, biochemical, multiplex microsphere, HTS (AID 624483)
Details: compound autofluorescence counterscreen, microsphere flow cytometry; hits give high values

Row | SMILES | fluorescence intensity
1 | CCOC(=O)C1C(=O)C=C(c2ccc(OC)cc2)CC1c1ccco1 (stereo not given) | 2300 (inactive)
2 | O=C(C1CCCO1)N(Cc1ccccc1)c1ccccc1 (stereo not given) | 16100 (active)
3 | CCOc1ccc(-c2noc(CCC(=O)NC3CCCC3)n2)cc1OC | 4230 (inactive)
4 | C/C(CCc1ccccc1)=N\NC(=O)c1ccc(CN2CCOCC2)cc1 | 2210 (inactive)
5 | O=C(CC(NCCN1CCOCC1)C(=O)O)Nc1cccc(Cl)c1 (stereo not given) | 3410 (inactive)
6 | CCOC(=O)N1CCN(c2c(NCCCN3CCCC(C)C3)c(=O)c2=O)CC1 (stereo not given) | 4370 (inactive)
7 | Cc1noc(C)c1COc1ccc2ccc(=O)oc2c1 | 3400 (inactive)
8 | O=C(COC(=O)Cc1ccccc1F)NNC(=O)c1ccc(Cl)cc1 | 5990 (inactive)
9 | O=C(CCN1C(=O)[C@H]2CC=CC[C@H]2C1=O)NCc1nc(-c2ccccc2)no1 | 4420 (inactive)
10 | CCOC(=O)c1ccc(NC(=O)CSc2nnc(COc3ccccc3OC)n2C)cc1 | 23600 (active)
11 | CN1CCN(c2ccc([N+](=O)[O-])c(Sc3nc4ccccc4[nH]3)c2)CC1 | 16500 (active)
12 | O=C(Nc1ccc(S(=O)(=O)N2CCOCC2)cc1)c1ccc2ncsc2c1 | 4800 (inactive)
13 | O=C(Nc1ccc2c(c1)OCCO2)C(C1CC1)N1CCC(Cc2ccccc2)CC1 (stereo not given) | 5440 (inactive)
14 | O=C(NCc1csc(-c2cccs2)n1)C1CC1 | 3880 (inactive)
15 | CCOc1ccc(C(=O)NCCCN2CCCC2=O)cc1 | 3040 (inactive)
16 | N#Cc1ccc(C(c2ccc(C#N)cc2)n2cncn2)cc1 | 5930 (inactive)
17 | Cc1ccc(CNC(=O)c2ccc3c(c2)S(=O)(=O)c2ccccc2C3=O)cc1 | 3750 (inactive)
18 | CSCCC(c1nnnn1Cc1ccccc1)N1CCN(C/C=C/c2ccccc2)CC1 (stereo not given) | 6070 (inactive)
19 | CC(C)CCNC(=O)CCNS(=O)(=O)c1ccc(Cl)cc1 | 19700 (active)
20 | COc1ccc2c(Cl)c(-c3nnco3)sc2c1 | 3460 (inactive)
21 | CCOc1ccc(CCN2C(=O)C(=O)N([C@@H](CC(C)C)CN3CCC[C@H]3CN3C(=O)C(=O)NC[C@@H]3Cc3ccccc3)C[C@@H]2CC(C)C)cc1 | 4830 (inactive)
22 | O=C1NC[C@H](CCCCN2C[C@H](Cc3ccc(O)cc3)N(CCc3ccccc3)C(=O)C2=O)N(CCc2ccccc2)C1=O | 5840 (inactive)
23 | Nc1nc(SC23CC4CC(CC(C4)C2)C3)ns1 | 3930 (inactive)
24 | COCCCn1c(=O)/c(=C/c2ccccc2OC(C)C)s/c1=C(\C#N)C(=O)Nc1ccc(C(=O)O)cc1 | 4090 (inactive)

Row | SMILES | fluorescence intensity
25 | CC(=O)c1ccc(N2CCN(S(=O)(=O)c3ccc4c(c3)CC(=O)N4C)CC2)cc1 | 4560 (inactive)
26 | CC(C)C(C)NC(=O)COc1ncnc2ccccc12 (stereo not given) | 2080 (inactive)
27 | CCc1nc2ccccc2c(C(=O)NCc2ccc(OC)cc2)c1C | 4980 (inactive)
28 | CC(=O)NC1=NC(=O)CS1 | 22000 (active)
29 | CCn1c(CSc2nncn2-c2ccc(OC)cc2)nc2cc(S(=O)(=O)N(C)C)ccc21 | 20000 (active)
30 | Cn1nnnc1SCC(=O)N1CCN(Cc2ccccc2)CC1 | 19800 (active)
31 | CC(=O)NS(=O)(=O)c1ccccc1 | 6630 (inactive)
32 | C[C@H](CO)N1C[C@H](C)[C@@H](CN(C)Cc2ccc(-c3ccccc3)cc2)Oc2ccc(NC(=O)Cn3cnnn3)cc2C1=O | 3780 (inactive)
33 | COC(=O)C1=CN(C)C=C(C(=O)OC)C1c1ccc(Cl)cc1Cl | 3960 (inactive)
34 | CCCc1nc(-c2ccccc2O)n(-c2ccccc2)n1 | 3640 (inactive)
35 | CC(=O)c1cccc(-c2cnc3c(NC=O)cc(-c4ccccc4Oc4ccccc4)cn23)c1 | 2970 (inactive)
36 | O=C(CSc1ncccn1)NC(=O)NCc1ccccc1 | 10500 (inactive)
37 | COc1ccc2nc(-c3ccccn3)ccc2c1 | 4000 (inactive)
38 | CCn1c(SCC(=O)Nc2cc(C)c(Cl)cc2OC)nnc1-c1ccco1 | 5870 (inactive)
39 | COc1cc(OC)cc(-c2nc3nc(C)c(CCC(=O)NCc4ccco4)c(C)n3n2)c1 | 21000 (active)
40 | O=C(Nc1ccccc1N1CCN(C(=O)c2ccccc2)CC1)c1ccco1 | 3700 (inactive)
41 | Cc1cccc(CN2CCN(C3CN(Cc4cn(Cc5ccccc5F)nn4)S(=O)(=O)C3)CC2)c1 (stereo not given) | 6290 (inactive)
42 | O=C(CNS(=O)(=O)c1ccccc1)N1CCN(C(=O)c2ccco2)CC1 | 5790 (inactive)
43 | Cc1ccc(S(=O)(=O)N2CCN(C(=O)CCC(=O)NC3CCCc4ccccc43)CC2)cc1 (stereo not given) | 7770 (inactive)
44 | Cc1ccc2c(C)c(C(=O)N(C)Cc3ccncn3)oc2c1C | 5730 (inactive)
45 | CN(C)C1CN(Cc2cn(Cc3ccccc3)nn2)S(=O)(=O)C1 (stereo not given) | 4320 (inactive)
46 | COc1ccc(CCn2c(O)c(C=NCCCn3ccnc3)c(=O)[nH]c2=O)cc1OC | 22700 (active)
47 | COC(=O)[C@H](CC(C)C)NC(=O)N1CCCCC1C (stereo not given in full) | 6670 (inactive)
48 | Cc1ccc(Sc2ccc(NC(=O)c3ccc(F)cc3)cc2C#N)cc1 | 4940 (inactive)

Row | SMILES | fluorescence intensity
49 | N#Cc1c(/N=C/N2CCCC2)oc(-c2ccccc2)c1-c1ccccc1 | 3080 (inactive)
50 | CCC(=O)OCc1c(C(F)(F)F)nn(C)c1Oc1cccc(C(F)(F)F)c1 | 18100 (active)
51 | O=C(NCCS(=O)(=O)N1CCN(c2ccccc2)CC1)c1cc(=O)c2ccccc2o1 | 2940 (inactive)
52 | O=C(Cc1ccccc1)N/N=C/c1ccc(Cl)cc1Cl | 23400 (active)
53 | Clc1ccccc1SCc1nc2ccccc2[nH]1 | 24700 (active)
54 | Cn1c(=O)oc2cc(S(=O)(=O)NCCC(=O)NCc3ccccc3Cl)ccc21 | 4110 (inactive)
55 | CC(C)CN1CCC1(C)C(=O)Nc1ccc(OC(F)F)cc1 (stereo not given) | 3880 (inactive)
56 | COc1ccc(OC)c(NC(=O)c2cc(-c3cc(F)ccc3OCC3CCCO3)n[nH]2)c1 (stereo not given) | 3690 (inactive)
57 | COC(=O)[C@]12CCCCC=C1N(Cc1ccccc1)C(=O)[C@H](CC(=O)NCc1ccc(C)o1)C2 | 5960 (inactive)
58 | CN(Cc1ccc(C(F)(F)F)cc1)C(=O)[C@H]1O[C@@H](n2cnc3c(N)ncnc32)[C@H](O)[C@@H]1O | 4210 (inactive)
59 | COc1ccc(-c2[nH][nH]c(=O)c2NC(=O)c2ccc([N+](=O)[O-])cc2)cc1 | 4210 (inactive)
60 | Cc1ccc(CCN2CC(C(=O)NCCc3ccccc3)CC2=O)cc1 (stereo not given) | 5840 (inactive)
61 | CC(=O)c1ccc(S(=O)(=O)N2CCN(c3nc4c(C)c(C)ccc4cc3C#N)CC2)cc1 | 13000 (inactive)
62 | COc1ccc(S(=O)(=O)n2cnc3ccccc32)c(C)c1 | 3080 (inactive)
63 | Cc1ccc(NC(=O)Nc2ccc3oc(C)nc3c2)cc1 | 4170 (inactive)
64 | CCN(CC(=O)Nc1c(F)cccc1F)C(=O)c1cnc(C)cn1 | 4920 (inactive)
65 | COc1cc(N2CCCC2)c(OC)cc1/C=C(/C#N)c1cccc(Br)c1 | 20000 (active)
66 | CC1(C)OC(=O)C2=C(C[C@@H](C3CC3)O[C@H]2c2ccc(Cl)cc2)O1 | 5960 (inactive)
67 | COC(=O)c1sc2ncccc2c1OCc1ccc(Cl)cc1Cl | 23500 (active)
68 | CC1(C(=O)Nc2ccccc2Br)CCN1C(=O)CC1CC1 (stereo not given) | 4640 (inactive)
69 | COCCNc1ncnc2c1ncn2[C@H]1CN(Cc2ccc(OC)cc2)C[C@@H](CO)O1 | 2990 (inactive)
70 | Cc1nc2c(OCc3ccc(Cl)cc3Cl)cccn2c1N(C)CC1CC1 | 3540 (inactive)
71 | Cc1cc(C(=O)OCC(=O)Nc2ccc(F)c(F)c2)c(C)o1 | 21600 (active)
72 | N#Cc1cccc(NC(=O)c2cc(C3CCCCN3C(=O)CCc3ccccc3)on2)c1 (stereo not given) | 4290 (inactive)

Row | SMILES | fluorescence intensity
73 | Fc1ccc(-n2c(Cc3ccccc3)nnc2SCc2nc(-c3ccc(Cl)cc3)no2)cc1 | 25000 (active)
74 | CCC(C)(C(=O)Nc1ccccc1C)N(C(=O)CNC(C)=O)c1ccc(C)cc1 (stereo not given) | 2200 (inactive)
75 | COc1ccc(C(C#N)=C2C=CC(=NO)c3ccccc32)cc1 | 5680 (inactive)
76 | CC(=O)Nc1ccc(S(=O)(=O)NC2Cc3ccccc3C2)cc1 | 4250 (inactive)
77 | O=C(c1ccc(C(F)(F)F)cc1)N1CCC(=O)N([C@H](COCc2ccccc2)Cc2ccccc2)CC1 | 5850 (inactive)
78 | COc1ccccc1CC(=O)Nc1ccc(S(=O)(=O)N2CCCC2)cc1 | 4360 (inactive)
79 | O=C(/C=C\NCC(=O)c1ccccc1)c1ccccc1 | 21800 (active)
80 | COCCNC(=O)c1ccc(S(=O)(=O)c2ccc(Cl)cc2)c(NC(C)=O)c1 | 3030 (inactive)
81 | CCCNC(=O)CCc1c(C)nc2c(c(C)nn2-c2ccc(C)cc2)c1C | 3860 (inactive)
82 | CC(=O)Nc1ccc(C(=O)CSc2nnc(Cc3ccccc3)o2)cc1 | 16300 (active)
83 | CCOc1ccc(NC(=O)c2cccc3c2C(=O)N(CC2CCCO2)C3)cc1 (stereo not given) | 6080 (inactive)
84 | COc1cccc(C(=O)OCc2cc(=O)oc3c(C)c(C)ccc23)c1OC | 5450 (inactive)
85 | CCOC(=O)CSc1nc2c(c(=O)n(Cc3ccccc3Cl)c(=O)n2C)n1C | 4690 (inactive)
86 | Cc1c(C(=O)NNC(=O)c2ccncc2)oc2ccccc12 | 6810 (inactive)
87 | Cn1c(=O)c(=O)n(C)c2cc(S(=O)(=O)NCCN3CCN(c4ccccc4F)CC3)ccc21 | 5840 (inactive)
88 | Cc1nc(C(F)(F)F)ccc1C(=O)N1CCC1(C)C(=O)NS(=O)(=O)c1ccccc1Cl (stereo not given) | 2880 (inactive)
89 | O=S1(=O)CC(N2CCN(CCO)CC2)CN1Cc1cn(Cc2ccc(Cl)cc2)nn1 (stereo not given) | 5500 (inactive)
90 | O=c1c2ccccc2ncn1/N=C/c1ccccc1 | 3940 (inactive)
91 | COC(=O)c1ccc(OCC(=O)NC(C)(C)C)cc1 | 2670 (inactive)
92 | Cc1ccc(-c2cnc(C(O)c3cccc(C)c3C)[nH]2)cc1 (stereo not given) | 3860 (inactive)
93 | Cc1ccc(/C=N/NC(=O)Cn2ccc(C(F)(F)F)n2)o1 | 2150 (inactive)
94 | COc1cc(C2C(C(=O)Nc3ccccc3OC)=C(C)Nc3ncnn32)ccc1O (stereo not given) | 6420 (inactive)
95 | CCOc1ccc(NC(=O)c2ccc(NC(=O)C3CCCO3)cc2)cc1 (stereo not given) | 5940 (inactive)
